Experimental data published in PubChem BioAssay AID504727 (Broad Institute, 2011).
A number with no mark means an inactive call. Activity calls are given as the source filed them.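 The calls were made as follows: active = fitted half-maximal concentration AC50 at or below ten times the highest valid tested dose, with signal falling as DNA is displaced (actives reach about 34 µM in these data); inconclusive = flat fit at moderate signal loss, or poor fit quality; inactive = the rest, including signal rising instead of falling.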

Test: acridine orange-DNA binding displacement – biochemical, fluorescence polarization, cherry-picked samples, set 2, artefact control for KSHV LANA DNA-binding inhibitor project, dose response (AID 504727)
Settings: series mostly up to 35 µM
With `O=C(COc1cccc(F)c1)Nc1nc(-c2cccnc2)cs1` the AC50 was “inactive”.
With `CCCC1(C2CCCC2)NC(=O)NC1=O` (stereo unspecified) the AC50 was “inactive”.
In the case of `Cc1cccc(NC(=O)CN2C(=O)NC(C)(c3ccc4ccccc4c3)C2=O)n1` (stereo unspecified), the AC50 is reported as “inactive”.
In the case of `O=C(O)CCCN1C(=O)/C(=C/C=C/c2ccco2)SC1=S`, the AC50 is reported as “inactive”.
With `CCN(CC)CCN1C(=O)c2cccc3cc(N)cc(c23)C1=O` the AC50 was 17 µM (active).
In the case of `CCCc1cc(=O)oc2cc(C)cc(OCC(=O)O)c12`, the AC50 is reported as “inactive”.
For `COc1ccc(OC)c(NC(=O)c2nnn(Cc3ccc(Br)cc3F)c2N)c1`, the AC50 was “inactive”.
With `O=C(NCCN1CCN(C(=O)c2cccs2)CC1)c1cccs1` the AC50 was “inactive”.
With `COC(=O)C(NC(=O)C(C)NC(=O)OCc1ccccc1)C(C)C` (stereo unspecified) the AC50 was greater than 35 µM.
With `O=c1cc(-c2ccc(O)c(O)c2)oc2cc(O[C@@H]3O[C@H](CO)[C@@H](O)[C@H](O)[C@H]3O)cc(O)c12` the AC50 was “inactive”.
In the case of `Cc1ccc(-c2nnc(-c3ccc(NC(=O)c4ccco4)cc3)o2)cc1`, the AC50 is reported as “inactive”.
For `O=C(O)c1[nH]c2ccccc2c1C(c1cc(Cl)cc([N+](=O)[O-])c1O)c1c(C(=O)O)[nH]c2ccccc12`, the AC50 was “inactive”.
For `O=C(O)c1cc(N2C(=O)C=CC2=O)cc(N2C(=O)C=CC2=O)c1`, the AC50 was “inactive”.
In the case of `Nc1c(/C=C2/C=CC(=O)C(O)=C2)c(=O)nc2sc(CC(=O)N3CCCCC3)nn12`, the AC50 is reported as “inactive”.
In the case of `O=C1c2ccccc2C(=O)N1Cc1ccc2c(c1)OCO2`, the AC50 is reported as “inactive”.
In the case of `CCC(=O)Nc1cccc(C(=O)/C=C/c2ccccc2)c1`, the AC50 is reported as “inactive”.
In the case of `CSc1ccc(/C=N/Nc2cccc(C(=O)O)c2)cc1`, the AC50 is reported as “inactive”.
In the case of `CC1(C)CCCN(C(=O)c2coc(=O)c(Br)c2)C1`, the AC50 is reported as “inactive”.
With `Cc1cc(N)ccc1N=Nc1c(C)n(C)n(-c2ccccc2)c1=O` the AC50 was “inactive”.
For `CC(C(=O)Nc1ccccc1)N1C(=O)c2ccccc2C1=O` (stereo unspecified), the AC50 was “inactive”.
For `O=C(O)c1ccc(-n2cccc2/C=C2/NC(=O)N(c3cccc(Cl)c3)C2=O)cc1`, the AC50 was “inactive”.
